Measurements reported in the supplement of paper PMC8728848.
Many of the other results were omitted from the sample, so the strongest signals are more common in it than they were.

How the values were obtained:
Experiment in all cases: glycan array binding signal (z-score within array); higher = stronger binding
Conditions in all cases: glycan notation: IUPAC condensed, linker removed
Fuc(a1-2)Gal(b1-3)GalNAc = molecular target: Fuc(a1-2)Gal(b1-3)GalNAc
Method in brief: (§1)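 From the Consortium for Functional Glycomics database, 3228 arrays were curated, keeping only those whose protein sequence was available. Binding is given as a within-array Z-score averaged across arrays sharing a protein sequence and across linkers. Negative Z-scores can be read as non-binding.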

[1] = molecular target: Fuc(a1-2)Gal(b1-3)GalNAc(b1-3)Gal(a1-4)Gal(b1-4)Glc
Method in brief: as §1

[2] = molecular target: Fuc(a1-2)Gal(b1-3)GlcNAc6S
Method in brief: as §1

Fuc(a1-2)Gal(b1-4)GlcNAc = molecular target: Fuc(a1-2)Gal(b1-4)GlcNAc
Method in brief: as §1

[3] = molecular target: Fuc(a1-2)Gal(b1-4)GlcNAc(b1-3)[Fuc(a1-3)[Gal(b1-4)]GlcNAc(b1-6)]Gal(b1-4)Glc
Method in brief: as §1

[4] = molecular target: Fuc(a1-2)Gal(b1-4)[Fuc(a1-3)]GlcNAc(b1-3)Gal(b1-4)[Fuc(a1-3)]GlcNAc(b1-3)Gal(b1-4)[Fuc(a1-3)]GlcNAc
Method in brief: as §1

[5] = molecular target: Fuc(a1-2)[Gal(a1-3)]Gal(b1-3)GlcNAc
Method in brief: as §1

[6] = molecular target: Fuc(a1-2)[Gal(a1-3)]Gal(b1-3)GlcNAc(b1-6)GalNAc
Method in brief: as §1

[7] = molecular target: Fuc(a1-2)[GalNAc(a1-3)]Gal(b1-4)GlcNAc(b1-2)Man(a1-3)[Fuc(a1-2)[GalNAc(a1-3)]Gal(b1-4)GlcNAc(b1-2)Man(a1-6)]Man(b1-4)GlcNAc(b1-4)[Fuc(a1-6)]GlcNAc
Method in brief: as §1

[8] = molecular target: Fuc(a1-2)[GalNAc(a1-3)]Gal(b1-4)GlcNAc(b1-3)Gal(b1-4)GlcNAc
Method in brief: as §1

[9] = molecular target: Fuc(a1-3)[Gal(b1-4)]GlcNAc(b1-2)Man
Method in brief: as §1

Gal(a1-2)Gal = molecular target: Gal(a1-2)Gal
Method in brief: as §1

[10] = molecular target: Gal(a1-3)Gal(b1-3)GlcNAc(b1-2)Man(a1-3)[Gal(a1-3)Gal(b1-3)GlcNAc(b1-2)Man(a1-6)]Man(b1-4)GlcNAc(b1-4)GlcNAc
Method in brief: as §1

[11] = molecular target: Gal(a1-3)Gal(b1-4)[Fuc(a1-3)]GlcNAc
Method in brief: as §1

[12] = molecular target: Gal(a1-4)Gal(b1-3)GlcNAc(b1-2)Man(a1-3)[Gal(a1-4)Gal(b1-3)GlcNAc(b1-2)Man(a1-6)]Man(b1-4)GlcNAc(b1-4)GlcNAc
Method in brief: as §1

Gal(a1-4)Gal(b1-4)Glc = molecular target: Gal(a1-4)Gal(b1-4)Glc
Method in brief: as §1

Gal(b1-3)GalNAc = molecular target: Gal(b1-3)GalNAc
Method in brief: as §1

[13] = molecular target: Gal(b1-3)GalNAc(a1-3)[Fuc(a1-2)]Gal(b1-4)Glc
Method in brief: as §1

[14] = molecular target: Gal(b1-3)GalNAc(b1-3)Gal(a1-4)Gal(b1-4)Glc
Method in brief: as §1

[15] = molecular target: Gal(b1-3)[GlcNAc(b1-6)]GalNAc
Method in brief: as §1

[16] = molecular target: Gal(b1-3)[Neu5Ac(b2-6)]GalNAc
Method in brief: as §1

[17] = molecular target: Gal(b1-4)GlcNAc(a1-6)Gal(b1-4)GlcNAc
Method in brief: as §1

[18] = molecular target: Gal(b1-4)GlcNAc(b1-2)Man(a1-3)[Gal(b1-4)GlcNAc(b1-2)Man(a1-6)]Man(b1-4)GlcNAc(b1-4)GlcNAc
Method in brief: as §1

[19] = molecular target: Gal(b1-4)GlcNAc(b1-2)Man(a1-3)[Gal(b1-4)GlcNAc(b1-2)Man(a1-6)][GlcNAc(b1-4)]Man(b1-4)GlcNAc(b1-4)[Fuc(a1-6)]GlcNAc
Method in brief: as §1

[20] = molecular target: Gal(b1-4)GlcNAc(b1-2)Man(a1-6)Man(b1-4)GlcNAc(b1-4)GlcNAc
Method in brief: as §1

[21] = molecular target: Gal(b1-4)GlcNAc(b1-2)[Gal(b1-4)GlcNAc(b1-4)]Man(a1-3)[GlcNAc(b1-4)][Gal(b1-4)GlcNAc(b1-2)Man(a1-6)]Man(b1-4)GlcNAc(b1-4)GlcNAc
Method in brief: as §1

[22] = molecular target: Gal(b1-4)GlcNAc(b1-2)[Gal(b1-4)GlcNAc(b1-6)]Man(a1-6)[Gal(b1-4)GlcNAc(b1-2)Man(a1-3)]Man(b1-4)GlcNAc(b1-4)GlcNAc
Method in brief: as §1

[23] = molecular target: Gal(b1-4)GlcNAc(b1-3)Gal(b1-4)GlcNAc(b1-3)Gal(b1-4)GlcNAc(b1-2)[Gal(b1-4)GlcNAc(b1-3)Gal(b1-4)GlcNAc(b1-3)Gal(b1-4)GlcNAc(b1-6)]Man(a1-6)[Gal(b1-4)GlcNAc(b1-3)Gal(b1-4)GlcNAc(b1-3)Gal(b1-4)GlcNAc(b1-2)Man(a1-3)]Man(b1-4)GlcNAc(b1-4)[Fuc(a1-6)]GlcNAc
Method in brief: as §1

[24] = molecular target: Gal(b1-4)GlcNAc(b1-3)Gal(b1-4)[Fuc(a1-3)]GlcNAc(b1-3)Gal(b1-4)[Fuc(a1-3)]GlcNAc
Method in brief: as §1

[25] = molecular target: Gal(b1-4)GlcNAc(b1-6)[Gal(b1-4)GlcNAc(b1-3)]GalNAc
Method in brief: as §1

[26] = molecular target: GalNAc(a1-3)GalNAc(b1-3)Gal(a1-4)Gal(b1-4)Glc
Method in brief: as §1

[27] = molecular target: GalNAc(b1-3)Gal(a1-6)Gal(b1-4)Glc
Method in brief: as §1

GalNAc(b1-4)GlcNAc6S = molecular target: GalNAc(b1-4)GlcNAc6S
Method in brief: as §1

GalNAc3S(b1-4)GlcNAc3S = molecular target: GalNAc3S(b1-4)GlcNAc3S
Method in brief: as §1

GalNAc4S6S(b1-4)GlcNAc = molecular target: GalNAc4S6S(b1-4)GlcNAc
Method in brief: as §1

[28] = molecular target: GlcNAc(b1-2)Man(a1-3)[GlcNAc(b1-2)Man(a1-6)]Man(b1-4)GlcNAc(b1-4)[Fuc(a1-6)]GlcNAc
Method in brief: as §1

[29] = molecular target: GlcNAc(b1-3)Gal(b1-4)GlcNAc(b1-2)[GlcNAc(b1-3)Gal(b1-4)GlcNAc(b1-6)]Man(a1-6)[GlcNAc(b1-3)Gal(b1-4)GlcNAc(b1-2)Man(a1-3)]Man(b1-4)GlcNAc(b1-4)GlcNAc
Method in brief: as §1

[30] = molecular target: GlcNAc(b1-3)Gal(b1-4)GlcNAc(b1-3)Gal(b1-4)GlcNAc(b1-3)Gal(b1-4)GlcNAc(b1-3)Gal(b1-4)GlcNAc(b1-2)Man(a1-3)[GlcNAc(b1-3)Gal(b1-4)GlcNAc(b1-3)Gal(b1-4)GlcNAc(b1-3)Gal(b1-4)GlcNAc(b1-3)Gal(b1-4)GlcNAc(b1-2)Man(a1-6)]Man(b1-4)GlcNAc(b1-4)[Fuc(a1-6)]GlcNAc
Method in brief: as §1

[31] = molecular target: GlcNAc(b1-3)[GlcNAc(b1-6)]Gal(b1-4)GlcNAc
Method in brief: as §1

[32] = molecular target: GlcNAc(b1-4)GlcNAc(b1-4)GlcNAc(b1-4)GlcNAc(b1-4)GlcNAc(b1-4)GlcNAc
Method in brief: as §1

Man(a1-2)Man(a1-3)Man = molecular target: Man(a1-2)Man(a1-3)Man
Method in brief: as §1

[33] = molecular target: Neu5Ac(a2-3)Gal(b1-3)GlcNAc(b1-3)Gal(b1-3)GlcNAc
Method in brief: as §1

[34] = molecular target: Neu5Ac(a2-3)Gal(b1-3)[GlcNAc(b1-6)]GalNAc
Method in brief: as §1

[35] = molecular target: Neu5Ac(a2-3)Gal(b1-4)GlcNAc(b1-3)Gal(b1-4)GlcNAc(b1-6)[Gal(b1-3)]GalNAc
Method in brief: as §1

[36] = molecular target: Neu5Ac(a2-3)Gal(b1-4)GlcNAc(b1-3)Gal(b1-4)[Fuc(a1-3)]GlcNAc
Method in brief: as §1

[37] = molecular target: Neu5Ac(a2-3)Gal(b1-4)GlcNAc(b1-6)[Gal(b1-3)]GalNAc
Method in brief: as §1

[38] = molecular target: Neu5Ac(a2-3)Gal(b1-4)[Fuc(a1-3)]GlcNAc(b1-3)GalNAc
Method in brief: as §1

[39] = molecular target: Neu5Ac(a2-3)[Neu5Ac(a2-6)]GalNAc
Method in brief: as §1

[40] = molecular target: Neu5Ac(a2-6)Gal(b1-4)GlcNAc(b1-2)Man(a1-6)[Man(a1-3)]Man(b1-4)GlcNAc(b1-4)GlcNAc
Method in brief: as §1

Neu5Gc(a2-3)Gal(b1-4)Glc = molecular target: Neu5Gc(a2-3)Gal(b1-4)Glc
Method in brief: as §1

[41] = molecular target: Neu5Gc(a2-3)Gal(b1-4)GlcNAc
Method in brief: as §1

B1: EUL D1A first (Oryza sativa) (protein)
chain: MFGFGHHHNQAPAAPSDPNQIFKIFCRANENYCLTVRDSAVVLAPVNPKDEHQHWFKDMRFSTKVKDGEGMPAFALVNKATGLAVKHSLGQSHPVKLVPFNPEYEDASVLWTESKDVGKGFRCIRMVNNTRLNLDAFHGDKDHGGVRDGTTVVLWEWCKGDNQSWKILPWGPEAHSSSPGAATILEQKLISEEDLNSAVDHHHHHH
glycan array binding signal (z-score) (Fuc(a1-2)Gal(b1-3)GalNAc): -0.658
glycan array binding signal (z-score) [1]: 2.66
glycan array binding signal (z-score) [2]: 3.74
glycan array binding signal (z-score) (Fuc(a1-2)Gal(b1-4)GlcNAc): -0.369
glycan array binding signal (z-score) [3]: 2.74
glycan array binding signal (z-score) [4]: 0.387
glycan array binding signal (z-score) [5]: 0.384
glycan array binding signal (z-score) [6]: -0.959
glycan array binding signal (z-score) [7]: 0.095
glycan array binding signal (z-score) [8]: -0.61
glycan array binding signal (z-score) [9]: 3.34
glycan array binding signal (z-score) (Gal(a1-2)Gal): -0.848
glycan array binding signal (z-score) [10]: 3.31
glycan array binding signal (z-score) [11]: -0.411
glycan array binding signal (z-score) [12]: 2.2
glycan array binding signal (z-score) (Gal(a1-4)Gal(b1-4)Glc): 0.4
glycan array binding signal (z-score) (Gal(b1-3)GalNAc): -0.735
glycan array binding signal (z-score) [13]: -1.67
glycan array binding signal (z-score) [14]: -0.207
glycan array binding signal (z-score) [15]: -1.03
glycan array binding signal (z-score) [16]: -1.15
glycan array binding signal (z-score) [17]: 1.94
glycan array binding signal (z-score) [18]: 3.09
glycan array binding signal (z-score) [19]: -1.23
glycan array binding signal (z-score) [20]: 3.03
glycan array binding signal (z-score) [21]: -1.53
glycan array binding signal (z-score) [22]: -1.05
glycan array binding signal (z-score) [23]: 2.45
glycan array binding signal (z-score) [24]: -0.16
glycan array binding signal (z-score) [25]: -0.802
glycan array binding signal (z-score) [26]: -0.059
glycan array binding signal (z-score) [27]: -2.32
glycan array binding signal (z-score) (GalNAc(b1-4)GlcNAc6S): -0.411
glycan array binding signal (z-score) (GalNAc3S(b1-4)GlcNAc3S): -0.185
glycan array binding signal (z-score) (GalNAc4S6S(b1-4)GlcNAc): 0.534
glycan array binding signal (z-score) [28]: 3.11
glycan array binding signal (z-score) [29]: 1.95
glycan array binding signal (z-score) [30]: 2.06
glycan array binding signal (z-score) [31]: 6.85
glycan array binding signal (z-score) [32]: -0.541
glycan array binding signal (z-score) (Man(a1-2)Man(a1-3)Man): 0.615
glycan array binding signal (z-score) [33]: 0.506
glycan array binding signal (z-score) [34]: 0.405
glycan array binding signal (z-score) [35]: 0.24
glycan array binding signal (z-score) [36]: -0.958
glycan array binding signal (z-score) [37]: 0.081
glycan array binding signal (z-score) [38]: 3.45
glycan array binding signal (z-score) [39]: -0.451
glycan array binding signal (z-score) [40]: -0.647
glycan array binding signal (z-score) (Neu5Gc(a2-3)Gal(b1-4)Glc): -0.152
glycan array binding signal (z-score) [41]: 0.3
